For 1 sequence, binding signal results are on record in PMC7862700, “An all-to-all approach to the identification of sequence-specific readers for epigenetic DNA modifications on cytosine”.

Experiment in all cases: DAPPL (digital affinity profiling via proximity ligation, sequencing); 10 mM Tris-HCl pH 7.5, 50 mM NaCl, 1 mM DTT, 4% glycerol, room temperature, 30 min; GST-TFs on glutathione beads, 16-mer random dsDNA library, 0.1% formaldehyde crosslink after washing; high values mean tight binding
In experiment [1] the target is T1, FEV (Homo sapiens, UniProt Q99581 1-238).
T1 sequence: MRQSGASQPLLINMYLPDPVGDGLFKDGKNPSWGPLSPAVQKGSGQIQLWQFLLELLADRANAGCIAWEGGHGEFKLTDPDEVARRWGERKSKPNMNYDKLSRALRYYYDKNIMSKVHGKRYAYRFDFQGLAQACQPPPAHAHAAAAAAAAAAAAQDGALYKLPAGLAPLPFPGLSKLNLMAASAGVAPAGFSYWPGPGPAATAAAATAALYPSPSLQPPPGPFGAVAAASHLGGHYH
The conditions noted are these: protein: recombinant; tags: N-terminal GST; dsDNA, one strand shown. The gist of the method: (§1)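 In yeast, human transcription factors were expressed with a GST fusion, then pulled down on glutathione beads and given DNA barcodes. Pooled with a tag-only sample, they were exposed to 200 nmole of a 16-mer random double-stranded DNA library (Tris/NaCl/DTT/glycerol buffer, room temperature, 30 min), washed, crosslinked with 0.1% formaldehyde, proximity-ligated using BsaI/T4 ligase for 1 h at 37 °C, PCR-amplified and read on an Illumina NextSeq500. Each hexamer's frequency of reads for a factor, divided by the matching frequency for the tag-only sample, gives the binding signal.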

Experiment [2] addresses ETV5 (Homo sapiens, UniProt P41161 1-510). The note with it: protein: recombinant; tags: N-terminal GST; dsDNA, one strand shown. The method in brief: as §1
Experiment [3] concerns the target HSF1 (Homo sapiens, UniProt Q00613 1-529). The note with it: protein: recombinant; tags: N-terminal GST; chain copies: 3; dsDNA, one strand shown. The gist of the method:
as §1

Experiment [4] deals with T2, SPIC (Homo sapiens, UniProt Q8N5J4 1-248).
T2 sequence: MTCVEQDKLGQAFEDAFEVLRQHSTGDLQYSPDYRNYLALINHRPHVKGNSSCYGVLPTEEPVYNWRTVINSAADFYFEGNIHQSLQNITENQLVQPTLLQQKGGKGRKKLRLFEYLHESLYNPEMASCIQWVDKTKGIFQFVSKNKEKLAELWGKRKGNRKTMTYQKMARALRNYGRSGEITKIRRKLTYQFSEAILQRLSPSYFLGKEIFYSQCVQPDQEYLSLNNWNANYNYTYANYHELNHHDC
The note with it: protein: recombinant; tags: N-terminal GST; dsDNA, one strand shown. The method in brief: as §1

In experiment [5] the target is ELF4 (Homo sapiens, UniProt Q99607 1-663). The note with it: protein: recombinant; tags: N-terminal GST; dsDNA, one strand shown. The gist of the method:
as §1

Experiment [6] has as its target T3, ELK4 (Homo sapiens, UniProt P28324-2 1-405).
T3 sequence: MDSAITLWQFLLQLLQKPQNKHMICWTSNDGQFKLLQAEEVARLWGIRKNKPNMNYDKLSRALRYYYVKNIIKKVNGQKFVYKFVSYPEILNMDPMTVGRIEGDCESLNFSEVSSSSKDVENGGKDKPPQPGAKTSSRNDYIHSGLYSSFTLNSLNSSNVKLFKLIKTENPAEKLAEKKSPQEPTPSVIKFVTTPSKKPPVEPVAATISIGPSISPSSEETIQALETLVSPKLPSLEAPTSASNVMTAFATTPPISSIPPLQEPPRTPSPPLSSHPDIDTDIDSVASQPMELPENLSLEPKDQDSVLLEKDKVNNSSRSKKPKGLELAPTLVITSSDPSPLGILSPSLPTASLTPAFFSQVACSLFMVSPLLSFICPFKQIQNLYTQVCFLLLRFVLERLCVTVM
The conditions noted are these: protein: recombinant; tags: N-terminal GST; dsDNA, one strand shown. The method in brief:
as §1

Experiment [7] addresses T4, ETV2 (Homo sapiens, UniProt O00321 1-342).
T4 sequence: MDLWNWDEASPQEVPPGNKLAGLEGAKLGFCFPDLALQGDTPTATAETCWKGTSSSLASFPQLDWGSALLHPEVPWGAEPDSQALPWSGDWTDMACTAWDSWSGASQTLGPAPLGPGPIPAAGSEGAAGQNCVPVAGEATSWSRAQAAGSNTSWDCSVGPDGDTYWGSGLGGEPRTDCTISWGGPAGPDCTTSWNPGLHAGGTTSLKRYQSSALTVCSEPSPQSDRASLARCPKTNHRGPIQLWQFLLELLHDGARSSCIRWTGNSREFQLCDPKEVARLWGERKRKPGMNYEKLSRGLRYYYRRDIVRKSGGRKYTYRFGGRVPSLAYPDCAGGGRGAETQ
The conditions noted are these: protein: recombinant; tags: N-terminal GST; dsDNA, one strand shown. The gist of the method:
as §1

Experiment [8] deals with T5, ELF3 (Homo sapiens, UniProt P78545 1-371).
T5 sequence: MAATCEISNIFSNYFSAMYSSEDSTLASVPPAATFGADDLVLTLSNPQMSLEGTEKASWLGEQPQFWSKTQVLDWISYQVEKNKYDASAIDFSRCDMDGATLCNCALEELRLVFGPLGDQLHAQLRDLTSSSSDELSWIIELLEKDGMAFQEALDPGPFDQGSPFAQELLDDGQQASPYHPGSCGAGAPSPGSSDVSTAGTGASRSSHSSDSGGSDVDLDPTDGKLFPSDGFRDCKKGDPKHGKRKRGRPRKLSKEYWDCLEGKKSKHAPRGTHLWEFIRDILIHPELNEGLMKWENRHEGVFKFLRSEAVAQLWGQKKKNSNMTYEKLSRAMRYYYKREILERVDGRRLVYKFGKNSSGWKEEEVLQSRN
The conditions noted are these: protein: recombinant; tags: N-terminal GST; dsDNA, one strand shown. The gist of the method:
as §1

Experiment [9] has as its target CRX (Homo sapiens, UniProt O43186 1-299). The note with it: protein: recombinant; tags: N-terminal GST; dsDNA, one strand shown. The gist of the method:
as §1

In experiment [10] the target is ETV1 (Homo sapiens, UniProt P50549 1-477). The conditions noted are these: protein: recombinant; tags: N-terminal GST; dsDNA, one strand shown. The method in brief:
as §1

In experiment [11] the target is T6, ERF (Homo sapiens, UniProt P50548 1-548).
T6 sequence: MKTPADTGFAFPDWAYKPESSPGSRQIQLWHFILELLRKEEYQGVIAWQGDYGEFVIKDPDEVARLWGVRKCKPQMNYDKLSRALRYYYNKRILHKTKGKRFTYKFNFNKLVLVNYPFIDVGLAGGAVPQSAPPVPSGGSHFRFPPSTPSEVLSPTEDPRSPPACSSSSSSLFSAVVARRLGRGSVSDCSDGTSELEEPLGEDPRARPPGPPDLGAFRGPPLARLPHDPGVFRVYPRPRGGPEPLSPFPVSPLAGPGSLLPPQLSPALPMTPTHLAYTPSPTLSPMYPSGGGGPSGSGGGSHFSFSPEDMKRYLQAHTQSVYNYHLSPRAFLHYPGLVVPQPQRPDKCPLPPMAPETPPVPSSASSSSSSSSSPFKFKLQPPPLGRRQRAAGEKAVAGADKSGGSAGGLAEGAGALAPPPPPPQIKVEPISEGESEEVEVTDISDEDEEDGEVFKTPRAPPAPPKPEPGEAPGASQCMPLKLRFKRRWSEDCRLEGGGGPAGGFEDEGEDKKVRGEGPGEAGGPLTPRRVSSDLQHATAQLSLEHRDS
The conditions noted are these: protein: recombinant; tags: N-terminal GST; dsDNA, one strand shown. The method in brief:
as §1

Experiment [12] addresses T7, ETV3L (Homo sapiens, UniProt Q6ZN32 1-361).
T7 sequence: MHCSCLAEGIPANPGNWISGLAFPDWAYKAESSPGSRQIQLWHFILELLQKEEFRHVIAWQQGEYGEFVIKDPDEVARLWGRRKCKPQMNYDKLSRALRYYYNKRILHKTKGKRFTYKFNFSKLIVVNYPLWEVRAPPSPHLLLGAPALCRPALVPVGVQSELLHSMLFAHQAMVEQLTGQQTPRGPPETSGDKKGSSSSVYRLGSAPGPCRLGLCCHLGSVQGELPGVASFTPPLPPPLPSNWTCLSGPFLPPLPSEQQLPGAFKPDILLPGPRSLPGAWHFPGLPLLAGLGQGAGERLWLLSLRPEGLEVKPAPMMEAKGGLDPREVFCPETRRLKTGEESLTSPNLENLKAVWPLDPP
The note with it: protein: recombinant; tags: N-terminal GST; dsDNA, one strand shown. The method in brief: as §1

Experiment [13] concerns the target T8, ETS2 (Homo sapiens, UniProt P15036 1-469).
T8 sequence: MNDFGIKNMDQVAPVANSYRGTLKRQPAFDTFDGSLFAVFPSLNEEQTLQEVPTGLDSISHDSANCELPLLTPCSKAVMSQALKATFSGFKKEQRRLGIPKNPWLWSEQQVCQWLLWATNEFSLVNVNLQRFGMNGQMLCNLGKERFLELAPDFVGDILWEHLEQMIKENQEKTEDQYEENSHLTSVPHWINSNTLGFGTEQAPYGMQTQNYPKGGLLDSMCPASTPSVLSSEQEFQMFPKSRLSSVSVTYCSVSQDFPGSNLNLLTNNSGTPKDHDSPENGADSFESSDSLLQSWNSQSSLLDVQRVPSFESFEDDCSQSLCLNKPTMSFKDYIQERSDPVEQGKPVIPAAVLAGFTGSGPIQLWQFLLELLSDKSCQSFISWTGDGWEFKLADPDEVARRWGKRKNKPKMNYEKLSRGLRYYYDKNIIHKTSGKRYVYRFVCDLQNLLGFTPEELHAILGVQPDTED
The conditions noted are these: protein: recombinant; tags: N-terminal GST; dsDNA, one strand shown. The gist of the method:
as §1

Experiment [14] concerns the target T9, SPDEF (Homo sapiens, UniProt O95238 1-335).
T9 sequence: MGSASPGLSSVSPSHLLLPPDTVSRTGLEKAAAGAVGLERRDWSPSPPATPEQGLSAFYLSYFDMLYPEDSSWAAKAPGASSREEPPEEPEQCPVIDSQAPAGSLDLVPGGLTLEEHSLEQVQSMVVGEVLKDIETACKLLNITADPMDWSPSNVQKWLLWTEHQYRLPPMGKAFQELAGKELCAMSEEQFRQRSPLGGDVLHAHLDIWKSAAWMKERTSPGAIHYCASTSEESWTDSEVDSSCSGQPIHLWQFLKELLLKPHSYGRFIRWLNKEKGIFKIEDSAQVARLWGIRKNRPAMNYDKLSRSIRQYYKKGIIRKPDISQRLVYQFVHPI
The conditions noted are these: protein: recombinant; tags: N-terminal GST; dsDNA, one strand shown. The method in brief: as §1

The target in experiment [15] is T10, ETV7 (Homo sapiens, UniProt Q9Y603 1-341).
T10 sequence: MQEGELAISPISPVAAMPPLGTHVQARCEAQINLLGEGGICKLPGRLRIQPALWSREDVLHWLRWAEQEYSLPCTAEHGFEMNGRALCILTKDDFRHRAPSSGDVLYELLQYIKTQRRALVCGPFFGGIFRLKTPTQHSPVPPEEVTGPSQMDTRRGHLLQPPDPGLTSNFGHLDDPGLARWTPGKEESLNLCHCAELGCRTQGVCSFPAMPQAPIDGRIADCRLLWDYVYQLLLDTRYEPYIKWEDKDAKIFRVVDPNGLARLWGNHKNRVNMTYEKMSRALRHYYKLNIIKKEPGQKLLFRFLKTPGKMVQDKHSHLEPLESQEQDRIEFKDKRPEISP
The conditions noted are these: protein: recombinant; tags: N-terminal GST; dsDNA, one strand shown. The method in brief:
as §1

Experiment [16] concerns the target T11, ELF5 (Homo sapiens, UniProt Q9UKW6-2 1-255).
T11 sequence: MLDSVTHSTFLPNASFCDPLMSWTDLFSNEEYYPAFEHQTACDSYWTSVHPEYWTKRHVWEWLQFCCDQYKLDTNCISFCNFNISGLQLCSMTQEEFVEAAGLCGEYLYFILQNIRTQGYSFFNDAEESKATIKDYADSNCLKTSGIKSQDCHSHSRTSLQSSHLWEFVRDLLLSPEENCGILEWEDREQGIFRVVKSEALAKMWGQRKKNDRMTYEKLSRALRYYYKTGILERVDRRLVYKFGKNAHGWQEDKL
The conditions noted are these: protein: recombinant; tags: N-terminal GST; dsDNA, one strand shown. The method in brief:
as §1

The target of experiment [17] is T12, ETV3 (Homo sapiens, UniProt P41162-2 1-143).
T12 sequence: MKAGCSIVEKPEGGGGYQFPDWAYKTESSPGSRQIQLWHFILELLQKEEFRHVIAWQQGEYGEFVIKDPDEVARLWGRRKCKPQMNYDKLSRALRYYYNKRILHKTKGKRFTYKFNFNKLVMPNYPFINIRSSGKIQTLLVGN
The note with it: protein: recombinant; tags: N-terminal GST; dsDNA, one strand shown. The gist of the method:
as §1

Experiment [18] has as its target ETV6 (Homo sapiens, UniProt P41212 1-452). The note with it: protein: recombinant; tags: N-terminal GST; dsDNA, one strand shown. The gist of the method:
as §1

Chain of HSF1 (Q00613 whole entry): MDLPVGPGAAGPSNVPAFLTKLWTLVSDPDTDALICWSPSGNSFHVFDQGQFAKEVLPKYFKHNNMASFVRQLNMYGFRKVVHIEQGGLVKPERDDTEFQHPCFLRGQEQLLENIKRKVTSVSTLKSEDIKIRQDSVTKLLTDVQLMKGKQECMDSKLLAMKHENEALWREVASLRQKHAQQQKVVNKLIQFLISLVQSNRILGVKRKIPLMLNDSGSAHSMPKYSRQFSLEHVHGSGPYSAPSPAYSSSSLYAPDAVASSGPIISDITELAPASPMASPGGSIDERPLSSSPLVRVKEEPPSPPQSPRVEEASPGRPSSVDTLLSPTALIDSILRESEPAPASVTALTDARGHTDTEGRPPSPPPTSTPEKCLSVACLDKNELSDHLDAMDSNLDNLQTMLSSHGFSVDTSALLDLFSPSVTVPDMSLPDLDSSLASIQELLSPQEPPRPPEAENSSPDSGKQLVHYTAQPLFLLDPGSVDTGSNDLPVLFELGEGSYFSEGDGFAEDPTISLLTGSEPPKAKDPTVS
Chain of ETV5 (P41161 whole entry): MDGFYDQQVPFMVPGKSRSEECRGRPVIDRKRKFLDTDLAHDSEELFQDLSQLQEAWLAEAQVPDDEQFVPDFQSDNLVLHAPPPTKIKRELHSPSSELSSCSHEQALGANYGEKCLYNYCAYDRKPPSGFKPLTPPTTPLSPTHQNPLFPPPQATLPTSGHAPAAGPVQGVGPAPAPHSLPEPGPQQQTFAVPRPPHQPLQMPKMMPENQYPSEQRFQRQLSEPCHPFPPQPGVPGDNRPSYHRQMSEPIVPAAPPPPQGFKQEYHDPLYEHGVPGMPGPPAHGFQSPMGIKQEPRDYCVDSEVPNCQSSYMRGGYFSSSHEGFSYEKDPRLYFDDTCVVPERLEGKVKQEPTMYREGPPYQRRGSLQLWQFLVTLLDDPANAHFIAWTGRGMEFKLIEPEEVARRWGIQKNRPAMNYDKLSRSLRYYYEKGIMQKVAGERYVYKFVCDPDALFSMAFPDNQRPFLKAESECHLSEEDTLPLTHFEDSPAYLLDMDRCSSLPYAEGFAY
Chain of CRX (O43186 whole entry): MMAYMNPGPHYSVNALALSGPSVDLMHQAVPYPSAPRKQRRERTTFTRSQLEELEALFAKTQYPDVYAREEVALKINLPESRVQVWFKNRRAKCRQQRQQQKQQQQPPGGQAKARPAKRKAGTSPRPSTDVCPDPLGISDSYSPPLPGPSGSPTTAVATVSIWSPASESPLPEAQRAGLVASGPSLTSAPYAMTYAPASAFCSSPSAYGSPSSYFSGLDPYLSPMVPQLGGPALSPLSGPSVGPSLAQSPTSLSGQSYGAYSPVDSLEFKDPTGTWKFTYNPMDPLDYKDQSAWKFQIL
Chain of ETV6 (P41212 whole entry): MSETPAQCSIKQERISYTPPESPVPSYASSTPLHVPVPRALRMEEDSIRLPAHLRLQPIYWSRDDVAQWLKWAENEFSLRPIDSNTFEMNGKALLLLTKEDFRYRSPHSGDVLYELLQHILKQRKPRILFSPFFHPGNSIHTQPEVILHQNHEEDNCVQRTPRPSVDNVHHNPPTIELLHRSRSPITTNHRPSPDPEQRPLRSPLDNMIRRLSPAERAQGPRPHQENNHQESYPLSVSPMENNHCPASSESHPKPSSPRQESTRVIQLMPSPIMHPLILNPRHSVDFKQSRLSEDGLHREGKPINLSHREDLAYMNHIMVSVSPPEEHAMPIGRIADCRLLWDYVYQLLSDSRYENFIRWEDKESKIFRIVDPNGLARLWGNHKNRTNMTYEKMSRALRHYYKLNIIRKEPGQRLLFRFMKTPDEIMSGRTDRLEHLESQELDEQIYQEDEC
Chain of ETV1 (P50549 whole entry): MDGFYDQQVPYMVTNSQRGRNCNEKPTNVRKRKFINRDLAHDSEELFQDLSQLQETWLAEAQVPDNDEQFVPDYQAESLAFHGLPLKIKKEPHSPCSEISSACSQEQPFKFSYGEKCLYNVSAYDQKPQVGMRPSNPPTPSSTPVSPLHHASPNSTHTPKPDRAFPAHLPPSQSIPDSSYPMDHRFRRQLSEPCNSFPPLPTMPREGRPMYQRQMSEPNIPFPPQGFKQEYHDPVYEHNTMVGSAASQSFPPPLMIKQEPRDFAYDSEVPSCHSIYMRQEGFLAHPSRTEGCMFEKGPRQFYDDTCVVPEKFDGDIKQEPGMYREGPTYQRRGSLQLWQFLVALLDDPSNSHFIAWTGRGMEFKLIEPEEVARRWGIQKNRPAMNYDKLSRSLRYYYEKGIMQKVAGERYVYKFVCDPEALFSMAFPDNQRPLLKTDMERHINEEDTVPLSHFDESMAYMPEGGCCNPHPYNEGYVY
Chain of ELF4 (Q99607 whole entry): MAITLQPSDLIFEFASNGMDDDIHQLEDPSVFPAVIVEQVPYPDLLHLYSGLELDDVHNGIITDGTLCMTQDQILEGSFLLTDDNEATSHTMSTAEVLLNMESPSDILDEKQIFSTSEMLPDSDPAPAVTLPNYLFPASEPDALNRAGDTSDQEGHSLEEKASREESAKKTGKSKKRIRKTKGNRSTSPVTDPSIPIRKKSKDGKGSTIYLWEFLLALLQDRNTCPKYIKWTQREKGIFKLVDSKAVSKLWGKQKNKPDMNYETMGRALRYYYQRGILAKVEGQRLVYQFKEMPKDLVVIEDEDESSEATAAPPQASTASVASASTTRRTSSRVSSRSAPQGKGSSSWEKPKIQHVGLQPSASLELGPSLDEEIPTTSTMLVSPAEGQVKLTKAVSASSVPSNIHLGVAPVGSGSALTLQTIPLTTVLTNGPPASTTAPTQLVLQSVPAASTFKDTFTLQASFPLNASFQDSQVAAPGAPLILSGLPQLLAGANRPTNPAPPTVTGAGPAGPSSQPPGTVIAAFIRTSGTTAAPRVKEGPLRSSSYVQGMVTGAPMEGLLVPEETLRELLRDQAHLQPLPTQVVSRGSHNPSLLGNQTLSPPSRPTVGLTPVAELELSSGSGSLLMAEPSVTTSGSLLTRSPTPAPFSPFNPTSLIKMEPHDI

Consider TTCTTC, for which the binding signal in experiment [1] is 1.66 fold enrichment (6-mer frequency, TF over GST control); in experiment [2], 1.87 fold enrichment (6-mer frequency, TF over GST control); in experiment [3] it was 2.07 fold enrichment (6-mer frequency, TF over GST control); in experiment [4] it was 1.74 fold enrichment (6-mer frequency, TF over GST control); in [5], 1.81 fold enrichment (6-mer frequency, TF over GST control); in [6], 1.69 fold enrichment (6-mer frequency, TF over GST control). Besides, the binding signal in experiment [7] is 1.83 fold enrichment (6-mer frequency, TF over GST control); in experiment [8], 1.74 fold enrichment (6-mer frequency, TF over GST control); in experiment [9], 1.44 fold enrichment (6-mer frequency, TF over GST control); in [10] it was 1.9 fold enrichment (6-mer frequency, TF over GST control); in [11] it was 1.78 fold enrichment (6-mer frequency, TF over GST control); in [12] it was 1.83 fold enrichment (6-mer frequency, TF over GST control). Moreover, the binding signal was 1.7 fold enrichment (6-mer frequency, TF over GST control) in experiment [13]; 1.72 fold enrichment (6-mer frequency, TF over GST control) in experiment [14]; 1.7 fold enrichment (6-mer frequency, TF over GST control) in experiment [15]; 2.02 fold enrichment (6-mer frequency, TF over GST control) in experiment [16]; 1.8 fold enrichment (6-mer frequency, TF over GST control) in experiment [17]; 1.93 fold enrichment (6-mer frequency, TF over GST control) in [18].
